RORgamma inh = blocks mouse ROR gamma transcriptional activity. Drosophila S2 Gal4-RORgamma UAS-luciferase reporter, 20 h. P51450. Potency, µM (series often up to 53.6 µM), usual class: inhibitors. 310,000 tested, 5.4% active; also: nearly all actives have a fitted effect of over 60% in size
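Luciferase reporter read in Schneider cells carrying Gal4-RORγ (mouse) and UAS-Photinus luciferase; cells given compound 1 h before 700 uM copper sulfate induction, then incubated 20 h at ambient temperature.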
Gal4-VP16 FLuc = inhibits Gal4-VP16 luciferase reporter, ROR gamma counter-screen; Drosophila S2 Gal4-VP16 UAS-luciferase, luminescence, 20 h; Potency, µM (titrated, usually from 53.6 µM), usual class: inhibitors; 310,000 tested, 3.5% active;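 also: Gal4-VP16 expression switched on by copper sulfate through the metallothionein promoter; nearly all actives have a fitted effect of over 50% in size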
12-LOX inh = ALOX12 (human) lipoxygenase inhibition. P18054. purified 12hLO, xylenol orange hydroperoxide absorbance. Potency, µM (series often up to 108 µM), hits mostly inhibitors. 580,000 tested, 1.1% active. AID 1671190
Target sequence (P18054 whole entry, looked up): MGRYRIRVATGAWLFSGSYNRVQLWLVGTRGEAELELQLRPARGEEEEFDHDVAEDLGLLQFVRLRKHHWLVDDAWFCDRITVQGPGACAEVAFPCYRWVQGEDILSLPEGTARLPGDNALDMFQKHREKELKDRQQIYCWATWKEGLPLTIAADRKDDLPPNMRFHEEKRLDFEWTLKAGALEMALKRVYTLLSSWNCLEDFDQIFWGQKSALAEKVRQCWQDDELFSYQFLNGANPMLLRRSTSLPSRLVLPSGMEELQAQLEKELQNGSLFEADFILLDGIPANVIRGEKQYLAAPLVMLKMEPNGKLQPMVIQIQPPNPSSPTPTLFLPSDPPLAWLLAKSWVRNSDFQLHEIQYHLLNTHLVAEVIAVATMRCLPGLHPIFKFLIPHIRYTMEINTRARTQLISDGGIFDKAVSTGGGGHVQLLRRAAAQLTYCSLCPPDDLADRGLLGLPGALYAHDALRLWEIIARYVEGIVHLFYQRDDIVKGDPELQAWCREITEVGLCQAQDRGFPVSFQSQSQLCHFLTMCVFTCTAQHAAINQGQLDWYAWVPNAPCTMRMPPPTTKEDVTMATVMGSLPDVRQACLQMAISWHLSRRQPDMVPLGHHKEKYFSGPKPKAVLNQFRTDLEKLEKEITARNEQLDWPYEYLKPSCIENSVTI
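Purified human 12hLO at 150 nM in 25 mM Hepes, 0.01% Triton X-100, pH 7.0, preincubated 15 min at room temperature with compound. Reaction started with 40 uM arachidonic acid, 30 min at room temperature. Hydroperoxide measured by Fe-xylenol orange, 573/405 nm absorbance ratio.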
DT40 TDP1 no CPT = qHTS for Inhibitors of human tyrosyl-DNA phosphodiesterase 1 (TDP1): qHTS in cells in absence of CPT | Potency, µM (titrated, usually from 46.2 µM), most hits filed as inhibitors | DT40 Tdp1-/- hTDP1 cells, no CPT, ATP luminescence, 48 h | 420,000 tested, 15% active; also: nearly all actives have a fitted effect of over 55% in size
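Chicken DT40 Tdp1-/- cells complemented with human TDP1, screened without camptothecin (DMSO vehicle only), 400 cells/well. Compounds pin-transferred, cells incubated at 37 °C for at least 48 hr. Growth read as ATP-dependent luminescence (CellTiter-Glo, 30 min at RT).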
TDP1 cell CPT = growth inhibition of DT40 Tdp1-/-;hTDP1 cells with camptothecin (screen for TDP1 inhibitors). chicken DT40 Tdp1-/-;hTDP1 cells + 20 nM CPT, ATP luminescence, 48 h. Potency, µM (highest dose often 46.2 µM), actives largely listed as inhibitors. 420,000 tested, 12% active. AID 686979; also: nearly all actives have a fitted effect of over 55% in size
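Chicken DT40 Tdp1-/- cells complemented with human TDP1, 400 cells/well, exposed to compounds plus 20 nM camptothecin for at least 48 h at 37 C; viability read as ATP content by CellTiter-Glo luminescence.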
ELG1 repair inh = inhibitors of ELG1-dependent DNA repair in HEK293T cells; Potency, µM (titrated, usually from 46.1 µM), actives largely listed as inhibitors; HEK293T ELG1-luciferase reporter, luminescence, 16 h; DNA damage induced by 5-fluorouridine; AID 504467; 330,000 tested, 2.3% active; also: nearly all actives have a fitted effect of over 55% in size
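Overnight (16 hr) co-exposure of 2,000 cells/well to 5-fluorouridine and compound at 37 °C preceded detection. Luciferase was quantified via ONE-Glo luminescence; loss of signal denotes inhibition.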
Each line names hits and unclear results; the compound was inactive in the other large screens. Most compounds without a hit are left out; they make up all but 15% or so of the library. Calls follow the shape of the dose curve; as a rule, active = well fitted curve in the direction sought with a large enough effect; inconclusive = small, poorly fitted or top-dose-only effect, or another doubt; inactive = no such curve, though single readings can be large; an effect the other way counts as inactive or inconclusive.

CNC(=S)N(CCc1c(C)[nH]c2ccc(C)cc12)Cc1cc(OC)c(OC)c(OC)c1	RORgamma inh inconclusive, DT40 TDP1 no CPT 15µM, TDP1 cell CPT inconclusive, ELG1 repair inh inconclusive
Cc1ccc(C)c2[nH]c(=O)c(C(c3nnnn3Cc3ccccc3)N3CCc4ccccc4C3)cc12 (configuration not stated)	TDP1 cell CPT 21µM
O=c1[nH]cnc2c1[nH]c(=S)n2C1O[C@@H](CO)[C@H](O)[C@@H]1O (some centres not stated)	none (no result: RORgamma inh, Gal4-VP16 FLuc, 12-LOX inh, ELG1 repair inh)
CCN(C(=O)C1CCN(c2nc(-c3ccc(OC)cc3)no2)CC1)c1ccccc1	DT40 TDP1 no CPT inconclusive, TDP1 cell CPT inconclusive, ELG1 repair inh inconclusive
Cc1ccccc1OCC(O)CN(Cc1ccccc1O)C1CCCCC1 (configuration not stated)	RORgamma inh inconclusive, DT40 TDP1 no CPT 13µM, TDP1 cell CPT 16µM
CCOc1ccccc1Nc1nnc(-c2cc3cc(OC)ccc3oc2=O)s1	DT40 TDP1 no CPT 7.3µM, TDP1 cell CPT 8.2µM (no result: RORgamma inh, Gal4-VP16 FLuc, ELG1 repair inh)
COc1ccc(NC(=O)CN(Cc2ccccc2)S(=O)(=O)c2ccc3nc(C)sc3c2)cc1	DT40 TDP1 no CPT inconclusive, TDP1 cell CPT inconclusive (no result: RORgamma inh, Gal4-VP16 FLuc, ELG1 repair inh)
Cc1nc2ccc(S(=O)(=O)N(C)CC(=O)Nc3cccc(C(F)(F)F)c3)cc2s1	DT40 TDP1 no CPT inconclusive, TDP1 cell CPT inconclusive (no result: RORgamma inh, Gal4-VP16 FLuc, ELG1 repair inh)
O=C(c1ccc(Cn2ccn3nc4c(c3c2=O)CCCC4)cc1)N1CCN(c2ccccc2F)CC1	none (no result: RORgamma inh, Gal4-VP16 FLuc, DT40 TDP1 no CPT, TDP1 cell CPT, ELG1 repair inh)
CCn1c(=O)cc(SCC(=O)Nc2cccc(SC)c2)c2ccccc21	RORgamma inh inconclusive, DT40 TDP1 no CPT inconclusive, ELG1 repair inh inconclusive
COc1cccc(-c2ccc3ncnc(NCc4ccccc4OC)c3c2)c1	RORgamma inh inconclusive, Gal4-VP16 FLuc inconclusive, 12-LOX inh inconclusive, DT40 TDP1 no CPT 14.6µM, TDP1 cell CPT inconclusive (no result: ELG1 repair inh)
CC(C)OC(=O)c1ccc(N2CCN(c3ccc(F)cc3)CC2)nc1	RORgamma inh inconclusive, DT40 TDP1 no CPT inconclusive, TDP1 cell CPT inconclusive, ELG1 repair inh inconclusive
Cc1ccc(-n2nc3n(c2=O)CCN(C(=O)C2CC2)C3)cc1	none (no result: RORgamma inh, Gal4-VP16 FLuc, DT40 TDP1 no CPT, TDP1 cell CPT, ELG1 repair inh)
Cc1c(C(=O)Nc2ccc(C(=O)Nc3ccccc3)cc2)cccc1[N+](=O)[O-]	ELG1 repair inh inconclusive
CC1=NN(C(=O)c2ccc(Cn3nc(C)cc3C)o2)C(O)(C(F)(F)F)C1 (configuration not stated)	RORgamma inh 6.3µM, Gal4-VP16 FLuc 5.6µM, DT40 TDP1 no CPT 2.5µM, TDP1 cell CPT 1.3µM
COc1ccc(N2CCN(C(=O)CSc3ncccc3-c3nc4ccccc4[nH]3)CC2)cc1	12-LOX inh inconclusive, DT40 TDP1 no CPT 29µM, TDP1 cell CPT 18µM
Cc1ccc(C(=O)NC2CCCCCCC2)c(Cl)c1	RORgamma inh 7.08µM, Gal4-VP16 FLuc 8.91µM, ELG1 repair inh inconclusive
N#CC(/C(=N/S(=O)(=O)c1cccs1)c1ccccc1)c1nc2ccccc2[nH]1 (configuration not stated)	DT40 TDP1 no CPT 7.31µM
CCCCN(CCCC)CC(O)CN(c1cc([N+](=O)[O-])ccc1OC)S(=O)(=O)c1ccccc1 (configuration not stated)	DT40 TDP1 no CPT 14.6µM, TDP1 cell CPT inconclusive
CCS(=O)(=O)NCCc1csc2nc(-c3ccc(C)cc3)nn12	DT40 TDP1 no CPT inconclusive, TDP1 cell CPT 16µM (no result: RORgamma inh, Gal4-VP16 FLuc, ELG1 repair inh)
COc1ccccc1C(C[N+](=O)[O-])c1c(N)n(C)c(=O)n(C)c1=O (configuration not stated)	RORgamma inh inconclusive, Gal4-VP16 FLuc 14µM, 12-LOX inh inconclusive, DT40 TDP1 no CPT 2.3µM, TDP1 cell CPT 3.7µM, ELG1 repair inh inconclusive
COCCCNC(=O)c1ccc(-c2nc(CS(=O)(=O)c3ccc(C)cc3)c(C)o2)cc1	DT40 TDP1 no CPT 16µM, TDP1 cell CPT inconclusive (no result: RORgamma inh, Gal4-VP16 FLuc, ELG1 repair inh)
COc1cc(=O)n2c(c1C(=O)Nc1ccc(Br)cc1)CCCC2	none (no result: RORgamma inh, Gal4-VP16 FLuc, DT40 TDP1 no CPT, TDP1 cell CPT, ELG1 repair inh)

Assay outcomes (PubChem)
